Measurements published in PubChem BioAssay (NCI).
About 79,000 compounds went through this panel and 15% of them were active in at least one assay; those are over-represented in the sample as a whole. A number with no mark means an inactive call. Calls of active or inactive are those of the source. No stated cut-off is given here; in the data, active means growth inhibition above about 70%; inactive means the rest. Where a SMILES comes first, the peptide text is derived from it. The star is where a group is joined. Trt = c1ccc(C(c2ccccc2)(c2ccccc2)*)cc1; Cbz = O=C(OCc1ccccc1)*

Legend:
[1] = NCI Yeast Anticancer Drug Screen. Data for the rad50 strain (AID 155);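 further: 0% = growth of vehicle-only cultures of the same strain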; conditions: S. cerevisiae rad50 strain growth inhibition; at 50.0 µM; active compounds read high
Outline: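 A DNA repair-deficient yeast mutant serves as the test organism; compound-induced growth inhibition is calculated against vehicle-treated cells.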

[2] = NCI Yeast Anticancer Drug Screen. Data for the mec2-1 strain (AID 157); conditions: S. cerevisiae mec2-1 strain, at 50.0 µM, active compounds read high
Outline: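 Readout is yeast growth inhibition, normalised to vehicle-treated controls, in the mec2-1 strain exposed to compound.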

[3] = NCI Yeast Anticancer Drug Screen. Data for the sgs1 mgt1 strain (AID 161);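 further: 0% = growth of cultures given vehicle only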; conditions: S. cerevisiae sgs1 mgt1 strain, at 50.0 µM, active compounds read high
Outline: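 Percent growth inhibition was derived by comparing compound-exposed mutant yeast with vehicle-exposed cultures. The strain carries alterations in DNA damage repair.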

[4] = NCI Yeast Anticancer Drug Screen. Data for the cln2 rad14 strain (AID 165);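 further: 0% = growth equal to vehicle treated cultures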; conditions: S. cerevisiae cln2 rad14 strain, at 50.0 µM, active compounds read high
Outline: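 Relative to vehicle controls, growth inhibition of compound-treated cln2 rad14 yeast was recorded.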

[5] = NCI Yeast Anticancer Drug Screen. Data for the bub3 strain (AID 167); conditions: S. cerevisiae bub3 mutant strain, at 50.0 µM, active compounds read high
Outline: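 Inhibition values come from growth of compound-treated mutant yeast normalised to vehicle-treated controls.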

[6] = NCI Yeast Anticancer Drug Screen. Data for the mlh1 rad18 strain (AID 175); conditions: S. cerevisiae mlh1 rad18 strain growth inhibition; at 50.0 µM; active compounds read high
Outline: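 Test agents were incubated with a yeast strain of defined genotype (DNA damage repair defect). Inhibition of growth was derived by comparison with vehicle-exposed cultures.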

| Compound | growth inhibition [1] | growth inhibition [2] | growth inhibition [3] | growth inhibition [4] | growth inhibition [5] | growth inhibition [6] |
| --- | --- | --- | --- | --- | --- | --- |
| O=[N+]([O-])c1ccc(/C=C/c2cc(-c3ccccc3)nc3ccc4ccccc4c23)cc1 | -11.1% | 5.1% | 9.9% | 3.2% | -11.9% | 4.5% |
| OCC(CO)(CO)CO | 18.9% | -0.7% | -6.8% | -16.1% | 28.8% | -5.3% |
| S=C(c1ccccc1)N1CCCCC1 | 8% | -1.7% | 0.45% | -23.4% | 16.3% | 4.05% |
| O=C1N=C2SCCCN2C1(c1ccccc1)c1ccccc1 | 4.2% | 21.2% | -3.4% | -7% | 0% | 6.9% |
| c1cc(Sc2nc(Sc3ccncc3)nc(Sc3ccncc3)n2)ccn1 | 5.15% | 8.6% | 14.8% | 39.2% | -9.7% | -7.25% |
| O=c1[nH]c(=O)n(C2CC(O)C(CO)O2)cc1C#Cc1ccc(F)cc1 (stereo unspecified) | -3.45% | 19.2% | -15.2% | -5.6% | 3.85% | -8.95% |
| O=C1CC2C1C1C=CC2n2c(=O)n(-c3ccccc3)c(=O)n21 (stereo unspecified) | -11.6% | 9.05% | 13.5% | 6% | 2.2% | 15.4% |
| CCN=C(N(CC)CC)N(CC)CC | -12.1% | 10.2% | 2.95% | -24.4% | 62.7% | 4.3% |
| O=S(=O)(O)C(O)C(c1ccccc1)c1ccccc1 (stereo unspecified) | -16.1% | -15.8% | -15.6% | -15.8% | -7.2% | -31.9% |
| NC(=O)N/N=C(\c1ccccc1)C1CCCCc2ccccc21 (stereo unspecified) | 48.5% | 20.6% | 33.2% | 9.95% | 43% | 48% |
| COc1cccc2c1OC(=O)C(S(=O)(=O)c1ccccc1)C2 (stereo unspecified) | -7.8% | -3.95% | 5.5% | -37.5% | -7.25% | -3.65% |
| O=C(O)c1cc(Cl)c(Cl)s1 | 13.2% | -20.1% | 16.7% | -68.9% | -18.3% | -1.9% |
| CC1(C(=O)O)CCCN1 (stereo unspecified) | 9.35% | -7.6% | -20.6% | 15.4% | -0.95% | -9% |
| NC1=C(O)c2cccc3cccc(c23)C1=O | 9.95% | 12.2% | 11.8% | 2.35% | 9.45% | 16.4% |
| O=CNC1(CO)CCCCC1 | -2.4% | -3.4% | -7.05% | -38.8% | -18.1% | 7.9% |
| O=C1CN2C(c3ccccc3)=NN(c3ccc([N+](=O)[O-])cc3)C2(c2ccccc2)c2cc(Cl)ccc2N1CC1CC1 (stereo unspecified) | 25.6% | -10.9% | -7.4% | 20.9% | 11.2% | 23.4% |
| CCCCCCCCCCCCCCCC[N+](C)(C)CCNC(C)=O | 99.2% (active) | 99.6% (active) | 99.7% (active) | 98.7% (active) | 99.2% (active) | 99.5% (active) |
| CN(C)n1c(O)c(N=O)sc1=S | -30.9% | -6.25% | -7.65% | -25.7% | -10.1% | 5.55% |
| NC(=O)c1ccc[n+](CC(=O)Nc2ccccc2)c1 | -5.6% | 0.65% | 6.45% | -30.6% | 1.95% | 3.8% |
| COCC(C)(CO)CC(C)CO (stereo unspecified) | -13% | -25.8% | -0.15% | -42% | -7.1% | -1.4% |
| CCCC(C(O)CC)[N+](=O)[O-] (stereo unspecified) | 8.65% | -16.1% | 11.7% | 5.35% | -6.25% | 21.6% |

| Compound | growth inhibition [1] | growth inhibition [2] | growth inhibition [3] | growth inhibition [4] | growth inhibition [5] | growth inhibition [6] |
| --- | --- | --- | --- | --- | --- | --- |
| CCCCCCCC(N)=O | 15.7% | -28.1% | 8.4% | 12.4% | -11.6% | -10.3% |
| COc1ccc(C)cc1NC(=O)c1c(Br)c(Br)c(Br)c(Br)c1C(=O)O | 4.25% | -11.1% | 10.4% | 12.8% | 6.8% | 10.8% |
| CCC(c1ccc(OC)cc1)C(C(C)=O)c1ccc(OC)cc1 (stereo unspecified) | -5.55% | -13% | -4.1% | -22.9% | 25.6% | -5.85% |
| NCCn1[nH]c(=O)c2ncccc2c1=O | -59% | -27.6% | -4.45% | -49.1% | -6.6% | -14.9% |
| O=C(O)C1c2ccccc2C(C(=O)O)c2ccccc21 (stereo unspecified) | -6.4% | -2.25% | -4% | 19.9% | 13% | 31.8% |
| OC1c2ccccc2-c2ccc(N(Cc3ccccc3)Cc3ccccc3)cc21 (stereo unspecified) | 6.95% | 11.4% | 3.75% | 30.8% | -9% | 23.8% |
| O=C(Nc1ccc([N+](=O)[O-])cc1)Oc1c(Cl)cc(Cl)c(Cl)c1[N+](=O)[O-] | 43.6% | -18.7% | 57.2% | 25.6% | 2.3% | 60.4% |
| C1=C(c2ccccc2)c2ccccc2/C1=N/Nc1ccccc1 | 6.4% | 6.15% | 8.1% | 2.3% | 0.6% | 5% |
| O=Cc1ccc(OCCCOc2ccc([N+](=O)[O-])cc2)cc1 | -5.1% | 1.6% | 11.3% | -12.1% | 33.1% | 42% |
| Nc1nc(N)c2nc(C(=O)O)c(C(=O)O)nc2n1 | -20.6% | -8.2% | -11.5% | -15.8% | -19% | -4.2% |
| COC12C=CC(CC1)C(C)(C)C2=O (stereo unspecified) | 8.85% | -4.7% | -3.9% | 3.2% | -3.05% | -0.55% |
| CSC1=N/C(=C\c2ccc(C)cc2)C(=O)N1 | -35.5% | 0.3% | 20.2% | 0.85% | -6.35% | -10.5% |
| COC(=O)C(CO)NC(=O)C(CSC(c1ccccc1)(c1ccccc1)c1ccccc1)NC(=O)OCc1ccccc1 (stereo unspecified) (Cbz-Cys(Trt)-Ser-OMe; configuration not given here) | 76.2% (active) | 68.7% | 78.8% (active) | 78% (active) | 67.2% | 84.2% (active) |
| CNC(=O)Sc1ccc([N+](C)(C)C)cc1 | 9.8% | 0.1% | 19.8% | -7.5% | 18.8% | 30.3% |
| COC(=O)c1ccccc1S(=O)(=O)NC(C)C | 10.8% | -1.15% | 16.9% | 11.8% | -4.7% | 25.8% |
| CCC(=O)OCCN(C)C | -28% | -50.4% | 0.65% | 10.8% | -19.3% | -8.35% |
| Nc1cc(Cl)nc(N)n1 | -12.2% | -16.4% | 9.9% | 0.1% | -5.4% | 17.6% |
| O=C(O)C12C3CCC(CC3)C1(C(=O)O)C1CCC2C1 (stereo unspecified) | -57.6% | -12.4% | -12.1% | -24.1% | 5.05% | -1.2% |
| Cc1ccc(C(=O)C(c2nc3n(c2O)/C(=N/C(=O)Nc2ccc(Cl)cc2)N=N3)c2nc3n(c2O)/C(=N/C(=O)Nc2ccc(Cl)cc2)N=N3)cc1 | -44.1% | -29.2% | -27.2% | -39% | -29.1% | -25.4% |
| COC(=O)/C(C)=C/C=C/C(C)C(O)C(C)C1OC(CC(OC)OC)C(C)C(O)C1C (stereo unspecified) | 28.9% | 22.2% | 9.75% | 2.65% | 2.9% | 19.9% |
